H9c2 TAG inh: reduces triacylglycerol accumulation in H9c2 cells; Nile Red lipid (TAG) fluorescence; cells loaded with 200 µM oleic acid; inhibition, % at 12.5 µM; actives 0.66% (n = 230,000);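 active = pattern-corrected inhibition of lipid staining of at least 50% with the nuclear-stain viability signal not falling by more than 50%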
CHT allo act: allosteric activators of human choline transporter CHT | Q9GZV3 | CHT-expressing cells, membrane potential dye, choline EC20; active compounds read high; LV-AA mutant CHT in HEK293 cells | B-score at 10 µM | actives 0.49% (n = 310,000) | AID 488977;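 active = initial fluorescence not abnormally high and integrated response B-score, plate-corrected, over 3 SD above library mean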
Kir21 block: blocks the mouse Kir2.1 inward-rectifier potassium channel; P35561; HEK293-Kir2.1, FluxOR thallium flux fluorescence; active compounds read low; B-score at 10 µM; actives 0.85% (n = 310,000); AID 1672;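 active = fluorescence ratio B-score at or below minus 3 SD of library scores, with starting-brightness B-score within 2 SD, cut at about -4.2 in these data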;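 also: channel flux triggered by added potassium and thallium sulfate stimulus; B-score of peak minus minimum fluorescence over baseline after thallium stimulus; more negative B-score means stronger Kir2.1 block with less thallium influx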
Target sequence (P35561 whole entry, looked up): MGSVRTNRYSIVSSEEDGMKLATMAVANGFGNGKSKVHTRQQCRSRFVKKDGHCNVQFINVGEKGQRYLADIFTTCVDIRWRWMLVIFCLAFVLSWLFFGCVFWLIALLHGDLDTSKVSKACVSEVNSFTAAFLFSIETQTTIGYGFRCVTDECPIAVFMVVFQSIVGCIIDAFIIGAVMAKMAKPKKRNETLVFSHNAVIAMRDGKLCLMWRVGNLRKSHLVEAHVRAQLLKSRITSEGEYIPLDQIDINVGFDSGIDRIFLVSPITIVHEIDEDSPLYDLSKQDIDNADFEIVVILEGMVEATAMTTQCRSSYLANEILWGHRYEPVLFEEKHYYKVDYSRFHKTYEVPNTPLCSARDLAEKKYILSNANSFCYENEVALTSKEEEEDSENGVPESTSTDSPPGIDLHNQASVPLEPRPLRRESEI
CHT inh: inhibitors of human choline transporter CHT; B-score at 10 µM; CHT-expressing cells, membrane potential dye, choline response; active compounds read low; actives 0.86% (n = 310,000); Q9GZV3;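 active = B-score over 3 SD under the library average, and starting fluorescence ratio not unusually high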;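 also: choline stimulus applied at its EC90 after an EC20 pre-addition; B-score computed on integrated fluorescence ratio after choline addition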
CHT block conf: confirmation of human choline transporter CHT inhibitors. shares compounds with CHT inh. CHT-expressing cells, choline membrane potential dye; LV-to-AA substituted CHT, HEK293 cells. CHT activity remaining % of control (active compounds read low), % at 10 µM. actives 70% (n = 2,400). AID 493221;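 active = choline transporter activity left, mean of duplicates at 10 µM, below buffer-only control mean minus 3 SD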;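 also: depolarization triggered by choline at its EC90 following an EC20 pre-addition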
HEK293 CHT ctr: counter-screen for CHT inhibitors: effect in parental HEK293 cells | actives 4% (n = 2,400) | shares compounds with CHT inh | membrane potential dye, choline response; active = decrease or increase beyond buffer ±3SD | membrane potential ratio readout (active if shifted either direction beyond buffer ±3SD; no single direction) at 10 µM;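 also: parental cells lack the transporter so any hit is non-specific; ratio is peak minus trough fluorescence over baseline after EC90 choline challenge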
Hits are given with their value; 0 = inactive; - = no result shown. The list is not random: actives were taken first. Their share in the collection is about 2%.

SMILES	H9c2 TAG inh	CHT allo act	Kir21 block	CHT inh	CHT block conf	HEK293 CHT ctr
CCc1ccc(OCC(=O)N2CCN(c3ccccc3F)CC2)cc1	0	0	0	-5.5	0	0
O=C(c1ccccc1NS(=O)(=O)c1ccccc1[N+](=O)[O-])N1CCCC1	-	0	0	0	-	-
Cc1ccc(Cl)cc1N1CCN(C(=O)Cc2c(C(=O)O)[nH]c3ccc(Cl)cc23)CC1	0	0	0	-7.6	55%	0
O=C(Nc1cc(S(=O)(=O)N2CCCCC2)ccc1O)c1ccccc1NS(=O)(=O)c1ccc(F)c(F)c1	-	0	0	-9.4	28%	0
O=C1OCCC1Sc1nc(-c2ccccc2)cs1 (configuration not stated)	0	0	0	-9.1	39%	0
CCCN(C(=O)Cn1c(C(F)(F)F)nc2ccccc21)C1CCS(=O)(=O)C1 (configuration not stated)	0	0	0	0	-	-
FC(F)(F)c1ccccc1NC(=S)NN=C1CCCCCC1	-	0	0	0	-	-
CC(C)c1c(C(=O)N/N=C/c2cccnc2)nnn1-c1nonc1N	-	0	0	0	-	-
C(=N\Nc1nc2ccccc2[nH]1)/c1ccccn1	0	-	0	-	-	-
COc1cc2c(cc1OC)C(c1cccs1)N(C(=O)c1cccnc1)CC2 (configuration not stated)	0	0	0	-5.7	0	0
O=C1C(=O)N(CCN2CCOCC2)C(c2cccnc2)/C1=C(/O)c1ccc(Cl)cc1 (configuration not stated)	0	0	0	-9.5	0	0
CCCc1nc2oc(C(=O)OCC)c(N)c2c2c1COC(C)(C)C2	-	0	0	-6.3	33%	0
CCN(CC)C(=O)n1c(Cc2ccccc2)nc2ccccc21	-	0	0	0	-	-
CCCN1C2=NCCCN2c2ccccc21	-	0	0	0	-	-
CC(=O)SC(C[N+](=O)[O-])c1cn(C(C)=O)c2ccccc12 (configuration not stated)	0	0	0	-5.5	67%	0
O=C(CN1C(=O)NC2(CCCc3ccccc32)C1=O)N1CCc2ccccc2C1 (configuration not stated)	0	0	0	-6.1	34%	0
COc1ccc(C(=O)N(C)CCCC2CCCC2)cc1OC1CCN(C(C)=O)CC1	-	0	0	0	-	-
Cc1ccc(S(=O)(=O)NC2=C(N3CCN(Cc4ccccc4)CC3)C(=O)c3ccccc3C2=O)cc1	-	0	0	-5.5	71%	0
CCN(CC)CCNC(=O)c1cc2c(=O)n(C)c3ccccc3c2n1C	0	0	0	0	-	-
O=C1NC(=Nc2ccccc2Cl)S/C1=C\c1cccc([N+](=O)[O-])c1O	-	0	0	-5	38%	0
O=C(NC1CCCCC1)C(c1ccc2ncccc2c1)N(Cc1cccs1)C(=O)c1cccs1 (configuration not stated)	-	0	0	-5.5	0	0
CCOC(=O)C1(Cc2ccc(OC)cc2)CCN(C(=O)c2csc(C)n2)CC1	0	0	0	0	-	-
C/C(=N\N=C(N)N)c1ccc(Cl)c(Cl)c1	0	0	-5.3	-11	19%	0
C[C@@H]1C[C@@H]2OC(=O)[C@]3(C)[C@H]2[C@@H](OC3(C)O)[C@]2(C)C(=O)C=C[C@H]12 (some centres not stated)	0	0	0	0	-	-
CC1(C)C/C(=N\O)C(C(O)c2cccc([N+](=O)[O-])c2)C(C)(C)N1 (configuration not stated)	0	0	0	0	-	-
SMILES	H9c2 TAG inh	CHT allo act	Kir21 block	CHT inh	CHT block conf	HEK293 CHT ctr
COCCN(C(=O)CSc1nc(N)cc(=O)[nH]1)c1c(N)n(Cc2ccccc2)c(=O)[nH]c1=O	0	0	0	0	-	-
COc1cc(CCC(=O)NCc2ccc(Cl)cc2)cc(OC)c1OC	-	0	0	0	-	-
CCOc1cc(CNCCc2ccc(S(N)(=O)=O)cc2)cc(Cl)c1OCc1ccccc1	-	0	0	0	-	-
COCCn1c(SCC(=O)N2CCCc3ccccc32)nc2ccccc2c1=O	-	0	0	-5.2	0	0
Cc1cccc(C(=O)Nc2sc(-c3ccccc3)cc2C(=O)O)c1	0	0	0	-6.3	53%	0
O=C(CN(C(=O)c1csnn1)c1ccccc1C(F)(F)F)NCc1ccccc1	-	0	0	0	-	-
Cc1noc(C)c1CCC(=O)Nc1c(C(C)C)cccc1C(C)C	0	-	-	-	-	-
CCC(C)Sc1nc2c(c(=O)[nH]1)C(c1cccs1)C1=C(CCCC1=O)N2 (configuration not stated)	0	0	0	0	-	-
C/C(=N\NC1=NCCN1)c1ccc(Cl)cc1	0	0	0	-6.7	52%	0
O=c1c(Cc2c(F)cccc2Cl)c(O)ccn1CCCn1ccnc1	0	0	0	0	-	-

Screening data (PubChem)
